# Results from PubChem BioAssay.
# Records with an inconclusive call do not appear. Active and inactive are the calls of the source.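 Rule for the calls, unless noted: active = GFP signal, as percent of the solvent control, above the screen mean plus 3 SD, about 149; inconclusive = no reading because the compound's own fluorescence upset strain identification; inactive = the rest.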
# Columns and labels:
# [1] = yeast TOR pathway RPL19A-GFP modulators, primary screen, cell-based, S. cerevisiae, multiplex flow cytometry (AID 1862; in the data active = percent of DMSO control GFP below about 86%;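 note: lower values mimic rapamycin by blocking the RPL19A rise seen in DMSO cells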); conditions: S. cerevisiae RPL19A-GFP strain, flow cytometry fluorescence, 3 h; at 10 µM; stronger effect = lower value
# [2] = modulators of MEP2-GFP levels in yeast, primary screen, S. cerevisiae, multiplex flow cytometry (AID 1867;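 active = GFP response, as percent of the DMSO control, above the screen-wide mean plus 3 SD, about 139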;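 note: median GFP channel fluorescence of barcode-gated MEP2-GFP cells measured by flow cytometry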); conditions: S. cerevisiae MEP2-GFP strain, 3 h, at 10 µM, stronger effect = higher value, 100% means same as DMSO wells
# [3] = modulators of CIT2-GFP expression in yeast, primary screen, S. cerevisiae, GFP fusion, multiplex flow cytometry (AID 1870;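 active = percent response above a set limit, the screen-wide mean plus 3 SD, cut at about 130% in these data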;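 note: barcoded CIT2-GFP strain pooled with four other GFP strains with rapamycin as positive control; median GFP fluorescence per well over plate mean of DMSO wells so 100% = DMSO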); conditions: 3 h, at 10 µM, stronger effect = higher value
# [4] = modulators of LAP4-GFP expression in yeast, primary screen, S. cerevisiae, multiplex flow cytometry (AID 1873); conditions: 3 h, at 10 µM, stronger effect = higher value
# [5] = modulators of AGP1-GFP expression in yeast TOR pathway, primary screen, cell-based, multiplex flow cytometry, S. cerevisiae (AID 1887;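 active = GFP signal above the screen-wide mean plus 3 SD, that is over about 124.5% of the solvent control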;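 note: AGP1-GFP fusion strain of S. cerevisiae within a five-strain barcoded multiplex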); conditions: 3 h, at 10 µM, stronger effect = higher value
# [6] = inhibitors of CD8+ T cell-vesicle binding, pilot screen, LFA-1/ICAM-1 modulator project, MLPCN validation set, flow cytometry (AID 2523;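 active = response below a set limit, under 55% cells CD8-positive and vesicle-bound, and CD8 cells' 90th-percentile brightness under 279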;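 for vesicle binding response: mean PE anti-B7-1 fluorescence of CD8+ cells relative to row control; 100% = QL9-loaded vesicles with DMSO vehicle in the same plate row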); conditions: 2C mouse CD8+ T cells, at 7 µM, stronger effect = lower value; double positive events: measured here: CD8+/vesicle+ event percentage
# [7] = molecular target: Integrin beta-1 (Homo sapiens) + Integrin alpha-4 (Homo sapiens) (UniProt P13612+P05556); test: inhibition of HUTS-21 binding to VLA-4, pilot screen, VLA-4 allosteric modulator project, U937 cells, HUTS-21 mAb, flow cytometry, validation set (AID 2674;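 active = inhibition above 50%, about 3 SD of the validation set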;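 note: antibody binding induced by the VLA-4 ligand LDV present at three times its Kd; 0% = LDV ligand with antibody and no compound and 100% = antibody without LDV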); conditions: HUTS-21 LIBS mAb binding, at 6.7 µM, stronger effect = higher value, binding induced by LDV ligand
# Integrin beta-1 (Homo sapiens) + Integrin alpha-4 (Homo sapiens), sequence (P05556 whole entry, looked up): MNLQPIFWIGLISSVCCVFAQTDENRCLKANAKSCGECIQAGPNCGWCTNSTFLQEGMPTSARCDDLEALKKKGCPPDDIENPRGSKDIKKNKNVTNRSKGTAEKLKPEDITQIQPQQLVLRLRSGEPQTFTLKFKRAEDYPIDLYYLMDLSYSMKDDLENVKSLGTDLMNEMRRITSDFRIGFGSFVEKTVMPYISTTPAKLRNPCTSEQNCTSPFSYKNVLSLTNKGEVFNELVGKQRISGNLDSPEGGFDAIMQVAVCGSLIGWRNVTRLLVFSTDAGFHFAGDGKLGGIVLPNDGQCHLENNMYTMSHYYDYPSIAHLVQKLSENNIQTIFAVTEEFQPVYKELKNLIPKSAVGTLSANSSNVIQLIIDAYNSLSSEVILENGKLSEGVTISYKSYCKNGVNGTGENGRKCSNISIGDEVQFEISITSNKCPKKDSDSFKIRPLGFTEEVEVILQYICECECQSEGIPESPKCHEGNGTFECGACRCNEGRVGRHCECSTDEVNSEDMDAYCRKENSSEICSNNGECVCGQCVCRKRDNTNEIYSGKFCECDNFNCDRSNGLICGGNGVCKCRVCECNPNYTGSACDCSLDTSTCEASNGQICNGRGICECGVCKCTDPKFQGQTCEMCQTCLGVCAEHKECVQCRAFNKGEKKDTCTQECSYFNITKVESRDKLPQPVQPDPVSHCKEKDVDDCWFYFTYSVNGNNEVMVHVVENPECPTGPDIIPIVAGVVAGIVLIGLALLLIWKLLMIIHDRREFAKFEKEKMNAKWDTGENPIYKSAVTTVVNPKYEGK
# Integrin beta-1 (Homo sapiens) + Integrin alpha-4 (Homo sapiens), sequence (P13612 whole entry, looked up): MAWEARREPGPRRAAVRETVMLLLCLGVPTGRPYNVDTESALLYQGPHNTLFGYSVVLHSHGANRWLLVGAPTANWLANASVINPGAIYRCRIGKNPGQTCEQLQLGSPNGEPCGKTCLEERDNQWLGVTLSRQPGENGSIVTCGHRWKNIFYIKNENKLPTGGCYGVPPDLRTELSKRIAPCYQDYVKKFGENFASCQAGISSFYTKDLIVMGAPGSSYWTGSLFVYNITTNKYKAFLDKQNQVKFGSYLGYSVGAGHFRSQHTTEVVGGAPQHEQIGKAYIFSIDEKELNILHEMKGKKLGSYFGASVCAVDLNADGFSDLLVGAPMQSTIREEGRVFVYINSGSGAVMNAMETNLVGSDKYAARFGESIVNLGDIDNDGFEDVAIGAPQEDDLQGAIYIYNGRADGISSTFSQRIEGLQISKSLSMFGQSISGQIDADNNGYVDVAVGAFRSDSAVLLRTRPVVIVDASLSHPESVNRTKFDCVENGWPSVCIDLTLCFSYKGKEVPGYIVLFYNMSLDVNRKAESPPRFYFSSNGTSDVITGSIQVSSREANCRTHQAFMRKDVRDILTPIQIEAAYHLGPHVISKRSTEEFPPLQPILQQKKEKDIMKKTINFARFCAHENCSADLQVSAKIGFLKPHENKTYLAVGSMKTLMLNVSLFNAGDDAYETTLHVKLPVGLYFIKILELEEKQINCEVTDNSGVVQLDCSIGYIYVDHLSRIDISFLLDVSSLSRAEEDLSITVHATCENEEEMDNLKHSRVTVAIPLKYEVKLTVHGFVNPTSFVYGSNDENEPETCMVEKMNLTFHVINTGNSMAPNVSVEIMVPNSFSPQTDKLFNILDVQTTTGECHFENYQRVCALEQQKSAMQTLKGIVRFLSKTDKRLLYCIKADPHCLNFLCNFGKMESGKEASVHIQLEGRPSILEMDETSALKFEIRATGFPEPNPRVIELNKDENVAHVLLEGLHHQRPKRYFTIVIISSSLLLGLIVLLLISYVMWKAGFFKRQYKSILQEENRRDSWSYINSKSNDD
# [8] = superoxide lowering in aged yeast cells, pilot screen, validation compound set (AID 2706;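 active = superoxide response below 65% of plate, a cut near 3 SD across the whole screen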;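 note: yeast exposed to compound for one week at 30 degrees C before staining; 100% = mean of all compound wells on the same plate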); conditions: S. cerevisiae aging, superoxide DHE fluorescence; at 10 µM, stronger effect = lower value
# [9] = molecular target: Beta-adrenergic receptor kinase 1 (Homo sapiens) (UniProt P25098); test: GRK2 binders displacing RNA aptamer, biochemical, validation, human GRK2, bead flow cytometry (AID 488806;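 active = aptamer binding inhibition above 30%, about 3 SD of noise from non-fluorescent compounds; inactive = inhibition at or below 30%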); conditions: bead-bound GRK2, FAM-aptamer displacement, at 10 µM, stronger effect = higher value
# Beta-adrenergic receptor kinase 1 (Homo sapiens), sequence (P25098 whole entry, looked up): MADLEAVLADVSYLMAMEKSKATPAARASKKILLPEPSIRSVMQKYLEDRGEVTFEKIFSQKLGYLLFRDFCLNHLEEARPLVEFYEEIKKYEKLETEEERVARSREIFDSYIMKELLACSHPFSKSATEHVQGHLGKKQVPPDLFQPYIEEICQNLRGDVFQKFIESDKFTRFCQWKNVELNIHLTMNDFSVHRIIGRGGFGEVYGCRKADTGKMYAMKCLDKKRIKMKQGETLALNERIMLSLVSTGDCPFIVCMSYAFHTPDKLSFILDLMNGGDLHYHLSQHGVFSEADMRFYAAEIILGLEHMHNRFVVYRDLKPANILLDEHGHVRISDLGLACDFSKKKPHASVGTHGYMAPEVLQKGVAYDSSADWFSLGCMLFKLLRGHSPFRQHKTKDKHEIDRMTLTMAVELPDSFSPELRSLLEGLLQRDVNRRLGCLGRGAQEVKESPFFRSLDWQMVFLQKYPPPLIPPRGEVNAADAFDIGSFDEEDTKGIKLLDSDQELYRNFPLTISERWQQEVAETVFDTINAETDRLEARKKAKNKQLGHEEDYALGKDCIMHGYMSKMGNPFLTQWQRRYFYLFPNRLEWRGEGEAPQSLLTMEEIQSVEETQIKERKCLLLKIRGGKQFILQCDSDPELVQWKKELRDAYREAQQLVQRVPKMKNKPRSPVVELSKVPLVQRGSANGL
# [10] = molecular target: AP-2 complex subunit beta (Homo sapiens) (UniProt P63010); test: inhibitors of arrestin peptide binding to AP2, pilot screen, biochemical, validation set, GST-AP2 beads, flow cytometry (AID 504541;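 active = inhibition above 54%, about 3 SD of non-fluorescent compounds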;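 note: AP2 carries R879A mutation and is captured from E. coli lysate; bead-bound FITC arrestin peptide fluorescence measuring arrestin peptide binding to AP2; 0% = DMSO wells and 100% = excess unlabeled arrestin peptide control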); conditions: FITC arrestin peptide, at 10 µM, stronger effect = higher value, AP2 beta2 appendage fragment, R879A mutant
# AP-2 complex subunit beta (Homo sapiens), sequence (P63010 whole entry, looked up, the tested form may be a part, one chain of several): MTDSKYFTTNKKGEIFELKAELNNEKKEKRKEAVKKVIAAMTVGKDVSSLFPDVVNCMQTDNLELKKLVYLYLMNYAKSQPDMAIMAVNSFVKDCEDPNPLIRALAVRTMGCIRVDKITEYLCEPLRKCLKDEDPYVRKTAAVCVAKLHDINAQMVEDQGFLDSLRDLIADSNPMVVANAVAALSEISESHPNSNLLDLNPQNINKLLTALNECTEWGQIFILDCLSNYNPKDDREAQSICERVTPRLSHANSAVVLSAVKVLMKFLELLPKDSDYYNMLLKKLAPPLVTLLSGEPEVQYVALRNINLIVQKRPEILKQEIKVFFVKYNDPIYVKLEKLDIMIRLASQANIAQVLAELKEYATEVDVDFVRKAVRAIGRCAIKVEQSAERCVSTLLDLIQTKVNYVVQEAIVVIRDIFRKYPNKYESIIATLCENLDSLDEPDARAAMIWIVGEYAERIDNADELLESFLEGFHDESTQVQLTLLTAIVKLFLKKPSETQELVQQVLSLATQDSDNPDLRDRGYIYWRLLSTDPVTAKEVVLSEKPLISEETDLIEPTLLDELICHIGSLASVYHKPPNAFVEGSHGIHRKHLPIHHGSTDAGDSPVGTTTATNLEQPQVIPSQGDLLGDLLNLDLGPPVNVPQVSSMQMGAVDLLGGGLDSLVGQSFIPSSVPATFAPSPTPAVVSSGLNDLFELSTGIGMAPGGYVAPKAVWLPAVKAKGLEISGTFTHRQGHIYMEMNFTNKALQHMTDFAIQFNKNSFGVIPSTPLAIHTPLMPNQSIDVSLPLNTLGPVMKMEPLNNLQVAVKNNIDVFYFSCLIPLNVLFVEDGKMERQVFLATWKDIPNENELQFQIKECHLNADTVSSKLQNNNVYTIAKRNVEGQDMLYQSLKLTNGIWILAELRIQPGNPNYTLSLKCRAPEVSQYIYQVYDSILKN
# [11] = yeast V-ATPase proton transport modulators, S. cerevisiae, pHLuorin, HTS validation (AID 504600; in the data active = response above about 15%;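 note: plate controls were DMSO for no effect and reference compound for full effect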); conditions: S. cerevisiae pHLuorin cytosolic pH, at 10 µM, stronger effect = higher value
# [12] = system: anti-desmoglein-3 scFv antibody binding to human DSG3; test: inhibitors of anti-DSG3 scFv binding to DSG3, pilot screen, biochemical, validation compound set, bead-based, flow cytometry (AID 588368;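 active = binding below the plate cutoff, the plate median minus 3 SD, with a reading above zero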;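 note: signal is the median channel fluorescence of bead-bound GFP antibody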); conditions: Protein G beads, DSG3-Fc, scFv-GFP binding, at 10 µM, stronger effect = lower value
# [13] = inhibitors of fungal efflux pumps CDR1, CDR2, MDR1, pilot screen, validation compound set, multiplex, phenotypic (AID 588506;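 active = efflux inhibition above 0.42, the validation set average plus 4 SD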;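 note: Nile Red retained in cells so higher fluorescence means more efflux inhibition; 0 = negative control wells and 1 = enniatin B 25 µM full block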); conditions: S. cerevisiae pump-expressing triplex, Nile Red efflux flow cytometry; at 10 µM; stronger effect = higher value; the pumps come from Candida albicans
# [14] = molecular target: ATP-binding cassette sub-family B member 6 (Homo sapiens) (UniProt Q9NP58); test: ABCB6 transporter inhibitors, pilot screen, K562-ABCB6 cells, flow cytometry, validation set (AID 588550;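 active = inhibition above the screen-wide mean plus 3 SD, about 51%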;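 note: 0% = DMSO wells and 100% = benzethonium chloride 70 µM positive control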); conditions: K562-ABCB6 porphyrin accumulation, 1 h, at 10 µM, stronger effect = higher value
# ATP-binding cassette sub-family B member 6 (Homo sapiens), sequence (Q9NP58 whole entry, looked up): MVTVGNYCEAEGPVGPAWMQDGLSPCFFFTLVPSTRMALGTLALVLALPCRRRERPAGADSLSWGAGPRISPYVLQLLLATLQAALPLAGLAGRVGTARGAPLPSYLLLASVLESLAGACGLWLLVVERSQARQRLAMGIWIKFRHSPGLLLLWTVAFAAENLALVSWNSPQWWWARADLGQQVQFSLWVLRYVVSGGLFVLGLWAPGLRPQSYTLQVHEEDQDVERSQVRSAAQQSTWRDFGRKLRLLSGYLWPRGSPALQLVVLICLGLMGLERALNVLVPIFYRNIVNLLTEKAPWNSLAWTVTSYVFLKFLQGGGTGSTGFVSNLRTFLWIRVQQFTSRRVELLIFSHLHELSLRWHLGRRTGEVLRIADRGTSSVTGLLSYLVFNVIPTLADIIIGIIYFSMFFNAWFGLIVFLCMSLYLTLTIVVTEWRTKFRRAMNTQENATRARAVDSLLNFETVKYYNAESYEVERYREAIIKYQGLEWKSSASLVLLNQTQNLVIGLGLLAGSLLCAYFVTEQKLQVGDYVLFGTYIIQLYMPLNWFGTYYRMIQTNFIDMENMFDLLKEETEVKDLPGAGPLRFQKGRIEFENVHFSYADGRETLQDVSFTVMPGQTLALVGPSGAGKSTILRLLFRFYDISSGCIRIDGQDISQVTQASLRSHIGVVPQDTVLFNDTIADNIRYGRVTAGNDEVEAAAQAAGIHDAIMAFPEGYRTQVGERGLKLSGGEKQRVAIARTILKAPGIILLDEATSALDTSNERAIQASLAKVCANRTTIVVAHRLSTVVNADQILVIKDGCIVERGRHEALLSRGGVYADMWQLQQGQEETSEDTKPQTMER
# [15] = promoters of myeloid differentiation in arrested cells, primary screen, cell-based, GFP/MAC1 double positive, flow cytometry, validation set (AID 588685;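 active = differentiation response of at least 50%, scaled between solvent and reference control, from cells with both markers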;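 note: compound exposure lasts four days before antibody staining and flow analysis; 0% = DMSO wells and 100% = 5 µM fulvestrant positive control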); conditions: ER-HoxA9 marrow cells, stronger effect = higher value, normalized: vehicle 0, fulvestrant 100
SMILES,percent of DMSO control GFP [1],GFP response vs DMSO [2],percent response of DMSO control [3],GFP response vs DMSO [4],"GFP response, % of DMSO [5]",double positive events [6] [%],vesicle binding response [6],inhibition [7],superoxide response (% of plate) [8],aptamer binding inhibition [9],inhibition [10],response [11],binding (% of control) [12],efflux inhibition (fraction of control) [13],inhibition [14],differentiation response [15]
CC(C)NC(=O)C1(c2ccccc2)CCOCC1,100% (inactive),95.9% (inactive),104% (inactive),99.4% (inactive),99.3% (inactive),62.2,191% (inactive),-51.5% (inactive),99.3% (inactive),4% (inactive),3.27% (inactive),0.02% (inactive),98.2% (inactive),-0.01 (inactive),4% (inactive),-0.2% (inactive)
Cc1ccc2[nH]c3c(c2c1)CN(C)CC3,102% (inactive),107% (inactive),97.9% (inactive),97.4% (inactive),100% (inactive),63.4,188% (inactive),9.09% (inactive),99.8% (inactive),5% (inactive),15.9% (inactive),-3.83% (inactive),105% (inactive),-0.09 (inactive),12% (inactive),-8.27% (inactive)
CO[C@@H]1O[C@@H]2COC(c3ccccc3)O[C@@H]2[C@@H](OC)[C@@H]1O (stereo partly drawn),103% (inactive),104% (inactive),106% (inactive),96.4% (inactive),99.6% (inactive),56,166% (inactive),5.36% (inactive),117% (inactive),5% (inactive),15.1% (inactive),4.1% (inactive),102% (inactive),0.1 (inactive),4% (inactive),-9.89% (inactive)
